# Assay results as given in PubChem BioAssay AID463173 (ICCB-Longwood Screening Facility, Harvard Medical School, 2010).
# The whole screen tested about 52,000 compounds, of which about 4,300 (8.3%) were called active. This is one part of a sample in which actives are shown more often than they occur. Values without a mark were called inactive. Cut-off read from the data, not from the text of the source: active = survival mostly below about 52% (no sharp cut-off); inactive = mostly above about 56%.
# Tested on: DeltatarO mutant
# Assay: S. aureus survival, RN4220 and DeltatarO strains – OD600, teichoic acid synthesis inhibitors, primary screen (AID 463173)
# Details: S. aureus RN4220 wild type/DeltatarO growth, OD600, 18 h, stronger effect = lower value, screened at 18.75 µg/mL (by protocol)
row,SMILES,survival
1,CCCCN1C(C(=O)c2ccccc2)=C(OC(C)=O)c2ccccc2S1(=O)=O,-4% (active)
2,CC(C)(C)C(=O)CSc1nc2ccsc2c(=O)n1Cc1ccccc1Cl,77%
3,O=C(CSCc1ccc(F)cc1)N1CCN(c2ccccc2F)CC1,102%
4,C=CCn1c(C(C)NC(=O)c2ccccc2Cl)n[nH]c1=S (stereo not given),76%
5,COc1cc(C2C(C(=O)Nc3ccc(C)cc3C)=C(C)Nc3nc(SCc4ccccc4)nn32)cc(OC)c1OC (stereo not given),64%
6,CCCc1cc(=O)[nH]c(Nc2cccc(Cl)c2Cl)n1,68%
7,O=C(NCCC1=CCCCC1)c1ccc2c(c1)N(Cc1ccc(Cl)cc1)C(=O)c1ccccc1S2=O (stereo not given),63%
8,Cc1cccc(N2CCN(C(=O)c3cccc(-n4c(C)nc5cccnc54)c3)CC2)c1C,104%
9,O=C(CS(=O)(=O)c1cccc2nsnc12)Nc1ccc(F)cc1F,102%
10,COc1cccc(NC(=O)CSCc2cc(=O)c3ccc(C)c(C)c3[nH]2)c1,74%
11,COc1cc(/C=C/c2nc(C#N)c(NC(C)c3ccccc3)o2)cc(OC)c1OC (stereo not given),40% (active)
12,Nc1c(C(=O)Nc2ccc(C(=O)O)cc2)sc2nc3c(cc12)CCCC3,42% (active)
13,COc1ccccc1NC(=O)c1cc(=O)c2ccc(C)c(C)c2o1,41% (active)
14,CCOc1ccccc1N(CC)C(=O)c1cc2c(=O)n(CC)c3ccccc3c2s1,121%
15,CCN1CCN(c2cc(C)c3cc(NC(=O)c4cc(OC)cc(OC)c4)ccc3n2)CC1,47% (active)
16,CCOc1ccc(-c2nnc(SCC(=O)Nc3cccc(C#N)c3)o2)cc1,48% (active)
17,Cc1ccc(-c2ccc(CCC(=O)O)n2-c2cccc(O)c2)cc1,68%
18,Cc1ccc(C(=O)Nc2cc(-c3nc4ncccc4o3)ccc2C)c(C)c1,98%
19,Cc1ccc(NC(=O)c2c(C(=O)Nc3ccccc3)sc3nc(C)cc(=O)n23)cc1,59%
20,CC(C)NC(=O)C1CCN(C(=O)NCc2ccccc2)CC1,93%
21,Cc1ccc(-c2nn(CC(=O)Nc3cccc(C(F)(F)F)c3)c(=O)c3ccccc23)cc1,31% (active)
22,Cc1ccc(CNC(=O)CCC(=O)N2CC3CCCN3c3ccccc32)cc1 (stereo not given),83%
23,CCc1cccc(-n2nnc(-c3nsc(NC(=O)c4ccc(C)cc4)n3)c2C)c1,54%
24,COc1ccc(Cn2cc(C(=O)c3ccc(F)cc3)c(=O)c3cc4c(cc32)OCCO4)cc1,66%

row,SMILES,survival
1,CC(C)CCNC(=O)c1ccc(Cn2c(SCC(=O)NC(C)C)nc3ccccc3c2=O)cc1,144%
2,Cc1nn(C)c2c1c(-c1ccccc1)cc(=O)n2Cc1c(F)cccc1Cl,-5% (active)
3,COc1cc(OC)cc(C(=O)N2CCN(C(=O)COc3ccccc3)CC2)c1,54% (active)
4,Cc1ccc2c(=O)cc(C(=O)Nc3nnc(CC(C)C)s3)oc2c1C,61%
5,CC(C)(C)OC(=O)N1CCC(c2c(C(=O)NCc3ccccn3)cnn2-c2ccccc2Cl)CC1,-4% (active)
6,CCN(CC)S(=O)(=O)c1ccc2nc(NC(=O)c3ccccc3OC)sc2c1,89%
7,Cc1c(NC(=O)c2sc3ccccc3c2Cl)cccc1-c1nc2ccccc2o1,53%
8,COc1ccc(/C=C\c2onc(C)c2S(=O)(=O)N2CCC(C(=O)Nc3cccc(OC)c3)CC2)cc1,97%
9,Cc1c(Cl)cccc1-n1ncc(C(=O)N2CCN(c3ncccn3)CC2)c1C1CCN(C(=O)OC(C)(C)C)CC1,102%
10,COc1ccccc1CNC(=O)c1ccc2c(c1)CCN2S(=O)(=O)c1ccc(Cl)cc1,82%
11,CC(C)c1nn2c(=O)cc(COC(=O)c3ccccc3NC(=O)C3CCCCC3)nc2s1,90%
12,Cc1cc2c(cc3c(SCc4ccc(Cl)cc4)nnc(C)n32)o1,57%
13,CNc1ccc(-c2nc(-c3ccncc3)no2)cc1[N+](=O)[O-],108%
14,Cc1ccc(NC(=O)C2CCCN(c3cnccn3)C2)cc1Cl (stereo not given),75%
15,CN1CCN(CCCNC(=O)c2cnn(-c3ccccc3)c2-n2cccc2)CC1,87%
16,COc1ccc(Cn2c(SCc3ccc(C(=O)NC4CCCC4)cc3)nc3cccnc32)cc1,69%
17,CN1C(=O)c2ccccc2Sc2ccc(NC(=O)NCc3ccccc3Br)cc21,51%
18,CCOC(=O)c1ccc2c(c1)[C@@H]1C=CC[C@@H]1[C@H](c1cccc(OC)c1OC)N2,-10% (active)
19,Cc1ccc2nc(-c3ccncc3)c(Nc3ccccc3C)n2c1,103%
20,CC1CN(C(=O)NCc2ccccc2)c2cc(Cl)ccc2O1 (stereo not given),49%
21,CCN(CC)c1ccc(-n2nc3cc(C)c(NC(=O)c4ccccc4F)cc3n2)cc1,56% (active)
22,COc1cccc(-c2cn3c(n2)sc2cc(C(=O)NCc4ccccc4F)ccc23)c1,60%
23,Fc1ccc(C(c2nnc(-c3ccccc3)o2)N2CCN(c3cccc(Cl)c3)CC2)cc1 (stereo not given),91%
24,N#Cc1ccc(S(=O)(=O)N2CCNCC2)cc1,98%

row,SMILES,survival
1,CCCNc1ccc(-c2nc(-c3ccccn3)no2)cc1[N+](=O)[O-],111%
2,CCCn1c(=O)c2sccc2n2c(CCCC(=O)NCc3ccccc3)nnc12,83%
3,O=C(c1ccccc1Cl)N1CCCC(c2nc3c(nnn3Cc3ccc(F)cc3F)c(=O)[nH]2)C1 (stereo not given),56%
4,CCOC(=O)c1ccc2c(c1)N(Cc1ccc(F)cc1Cl)C(=O)c1ccccc1S2(=O)=O,90%
5,O=C(NCc1ccc(Cl)cc1)C(=O)NCC(c1cccnc1)N1CCN(c2ccccc2)CC1 (stereo not given),47%
6,Cc1ccc(NC(=O)c2ccc(Br)cc2)c(C(=O)c2ccccc2)c1,-2% (active)
7,CCOC(=O)Nc1cccc(C(=O)O)c1,71%
8,CN(C)c1ccc(NC(=O)CN2C(=O)c3ccccc3Sc3ccc(C(=O)N4CCCC4)cc32)cc1,-2% (active)
9,O=C(NC1CC(=O)N(c2ccc(F)cc2)C1)c1ccc2c(c1)OCO2 (stereo not given),75%
10,Cc1ccccc1C(=O)Nc1nnc(S(=O)(=O)N(C)Cc2ccc(Cl)cc2)s1,102%
11,COc1ccc(CNC(=O)CCc2nc3cccnc3n2Cc2ccccc2)cc1,120%
12,CCOC(=O)c1cnc2c(C)c(Cl)ccc2c1Nc1ccc(C)cc1C,142%
13,O=C1COc2ccccc2N1Cc1ccc(OC(F)(F)F)cc1,86%
14,O=C(N1CCCC1)N1c2ccccc2Sc2ccccc21,111%
15,Cc1cc(F)ccc1S(=O)(=O)Nc1ccc2oc3c(c2c1)CC(C)CC3 (stereo not given),56%
16,CC(=O)Nc1c(C)nn(-c2ccccc2)c1N1CCC(C(=O)NCc2ccccc2Cl)CC1,-2% (active)
17,COc1ccc2nc(SC)nc(C)c2c1,67%
18,Cc1ccc(CN2CCC(CNc3ncnc4onc(-c5ccc(Cl)cc5)c34)CC2)cc1,80%
19,O=C(NCc1ccccc1)c1cc2sccc2n1Cc1ccc(F)cc1,88%
20,CCOc1ccc(-n2nc(CO)c(C(=O)NCCCc3ccccc3)n2)cc1,89%
21,CCOc1ccc(C2c3c(-c4cc(C)ccc4O)n[nH]c3C(=O)N2Cc2cccnc2)cc1OCC (stereo not given),72%
22,CCn1cc(S(=O)(=O)c2cc(C)cc(C)c2)c(=O)c2cc(F)c(N3CCCCC3)cc21,86%
